In ChEMBL document CHEMBL1961873, “Compounds: GSK PKIS; Assays: Nanosyn kinase panel” (2012):
Several values for one entry are separate records, joined by “and”; a condition that tells them apart may be missing. Identical values can stand only once.

Key:
[1] = biological target: Fibroblast growth factor receptor 4 (Homo sapiens) (UniProt P22455); conditions: at 1 µM;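 also: reported figure is the averaged percent inhibition of FGFR4, from the GSK PKIS kinase screening panel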
[2] = biological target: Tyrosine-protein kinase Fgr (Homo sapiens) (UniProt P09769); conditions: at 0.1 µM
Chain of Tyrosine-protein kinase Fgr (Homo sapiens) (P09769 2-529 limits assumed): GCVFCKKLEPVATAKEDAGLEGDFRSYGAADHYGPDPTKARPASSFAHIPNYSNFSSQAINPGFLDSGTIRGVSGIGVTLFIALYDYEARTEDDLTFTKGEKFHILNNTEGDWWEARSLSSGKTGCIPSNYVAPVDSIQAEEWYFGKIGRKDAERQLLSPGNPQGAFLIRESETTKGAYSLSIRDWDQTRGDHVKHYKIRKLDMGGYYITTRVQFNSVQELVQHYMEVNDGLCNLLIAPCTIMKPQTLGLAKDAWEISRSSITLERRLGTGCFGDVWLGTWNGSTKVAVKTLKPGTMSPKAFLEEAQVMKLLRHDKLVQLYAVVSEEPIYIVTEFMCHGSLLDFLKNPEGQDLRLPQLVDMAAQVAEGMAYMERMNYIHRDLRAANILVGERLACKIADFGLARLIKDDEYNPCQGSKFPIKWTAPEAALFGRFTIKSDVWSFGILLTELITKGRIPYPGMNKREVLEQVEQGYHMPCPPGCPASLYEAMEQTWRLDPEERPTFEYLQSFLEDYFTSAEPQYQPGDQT

[3] = biological target: Tyrosine-protein kinase Fgr (Homo sapiens) (UniProt P09769); conditions: at 1 µM
[4] = biological target: Vascular endothelial growth factor receptor 1 (Homo sapiens) (UniProt P17948); conditions: at 0.1 µM
Chain of Vascular endothelial growth factor receptor 1 (Homo sapiens) (P17948 whole entry): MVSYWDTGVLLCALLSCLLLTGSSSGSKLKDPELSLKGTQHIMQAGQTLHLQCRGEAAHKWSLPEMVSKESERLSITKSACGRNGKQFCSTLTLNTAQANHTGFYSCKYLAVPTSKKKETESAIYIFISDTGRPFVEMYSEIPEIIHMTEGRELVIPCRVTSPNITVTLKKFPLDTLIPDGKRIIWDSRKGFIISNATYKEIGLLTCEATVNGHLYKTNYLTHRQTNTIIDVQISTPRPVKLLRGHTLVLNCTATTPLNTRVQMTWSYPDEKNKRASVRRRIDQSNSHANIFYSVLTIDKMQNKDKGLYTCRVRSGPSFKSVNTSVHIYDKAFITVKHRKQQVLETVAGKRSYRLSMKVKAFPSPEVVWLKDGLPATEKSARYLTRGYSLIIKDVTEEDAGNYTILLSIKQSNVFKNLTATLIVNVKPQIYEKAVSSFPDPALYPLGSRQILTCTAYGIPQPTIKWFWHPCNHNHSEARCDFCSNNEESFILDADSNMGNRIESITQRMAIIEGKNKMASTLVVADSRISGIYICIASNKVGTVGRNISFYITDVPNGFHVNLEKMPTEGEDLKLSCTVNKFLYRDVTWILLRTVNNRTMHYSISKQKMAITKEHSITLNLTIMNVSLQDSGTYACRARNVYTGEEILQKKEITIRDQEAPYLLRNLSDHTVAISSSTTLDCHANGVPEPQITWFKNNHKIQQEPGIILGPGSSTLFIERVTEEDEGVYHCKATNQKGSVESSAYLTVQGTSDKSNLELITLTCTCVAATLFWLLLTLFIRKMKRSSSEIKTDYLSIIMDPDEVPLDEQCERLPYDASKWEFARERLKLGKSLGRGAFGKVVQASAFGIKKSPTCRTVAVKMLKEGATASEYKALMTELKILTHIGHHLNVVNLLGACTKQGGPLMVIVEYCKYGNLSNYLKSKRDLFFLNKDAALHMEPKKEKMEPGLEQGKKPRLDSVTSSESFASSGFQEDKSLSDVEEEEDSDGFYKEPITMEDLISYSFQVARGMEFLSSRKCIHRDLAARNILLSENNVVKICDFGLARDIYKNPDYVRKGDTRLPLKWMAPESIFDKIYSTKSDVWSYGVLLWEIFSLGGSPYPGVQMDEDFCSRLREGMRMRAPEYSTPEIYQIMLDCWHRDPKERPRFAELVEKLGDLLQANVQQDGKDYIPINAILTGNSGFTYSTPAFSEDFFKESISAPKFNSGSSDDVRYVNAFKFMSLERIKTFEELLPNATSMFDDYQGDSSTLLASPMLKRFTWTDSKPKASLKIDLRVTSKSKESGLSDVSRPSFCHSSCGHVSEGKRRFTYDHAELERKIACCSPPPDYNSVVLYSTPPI

[5] = biological target: Vascular endothelial growth factor receptor 1 (Homo sapiens) (UniProt P17948); conditions: at 1 µM
[6] = biological target: Receptor-type tyrosine-protein kinase FLT3 (Homo sapiens) (UniProt P36888); conditions: at 0.1 µM
[7] = biological target: Receptor-type tyrosine-protein kinase FLT3 (Homo sapiens) (UniProt P36888); conditions: at 1 µM
[8] = test system: T1, Receptor-type tyrosine-protein kinase FLT3 (Homo sapiens), P36888 [D835Y]; conditions: at 0.1 µM
T1 sequence (whole entry): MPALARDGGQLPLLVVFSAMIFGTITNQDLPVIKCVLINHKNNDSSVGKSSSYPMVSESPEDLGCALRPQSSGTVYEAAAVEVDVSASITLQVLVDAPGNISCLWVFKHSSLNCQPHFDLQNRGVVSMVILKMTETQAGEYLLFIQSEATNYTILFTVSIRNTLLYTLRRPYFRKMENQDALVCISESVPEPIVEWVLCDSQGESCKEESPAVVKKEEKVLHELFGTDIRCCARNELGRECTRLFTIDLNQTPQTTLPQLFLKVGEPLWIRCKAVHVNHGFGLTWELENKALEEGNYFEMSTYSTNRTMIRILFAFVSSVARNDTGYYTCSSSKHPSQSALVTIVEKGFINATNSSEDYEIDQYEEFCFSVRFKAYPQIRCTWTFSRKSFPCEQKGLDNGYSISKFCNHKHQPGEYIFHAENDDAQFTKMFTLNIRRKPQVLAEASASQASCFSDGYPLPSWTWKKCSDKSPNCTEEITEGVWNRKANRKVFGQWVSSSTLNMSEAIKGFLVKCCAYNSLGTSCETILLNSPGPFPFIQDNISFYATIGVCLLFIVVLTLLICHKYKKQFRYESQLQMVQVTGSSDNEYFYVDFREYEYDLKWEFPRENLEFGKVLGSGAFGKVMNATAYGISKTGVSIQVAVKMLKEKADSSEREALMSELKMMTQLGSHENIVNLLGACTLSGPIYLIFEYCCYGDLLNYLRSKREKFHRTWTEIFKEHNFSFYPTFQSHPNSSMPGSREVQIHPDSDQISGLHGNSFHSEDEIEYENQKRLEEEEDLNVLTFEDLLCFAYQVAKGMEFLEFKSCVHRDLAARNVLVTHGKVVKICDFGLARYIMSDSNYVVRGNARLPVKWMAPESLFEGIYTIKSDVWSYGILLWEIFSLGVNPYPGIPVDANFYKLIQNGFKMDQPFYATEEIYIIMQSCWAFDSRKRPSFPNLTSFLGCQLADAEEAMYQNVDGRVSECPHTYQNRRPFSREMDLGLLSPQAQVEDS

[9] = biological target: Non-receptor tyrosine-protein kinase TYK2 (Homo sapiens) (UniProt P29597); conditions: at 1 µM;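 also: values are mean percent inhibition of TYK2 kinase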
Chain of Non-receptor tyrosine-protein kinase TYK2 (Homo sapiens) (P29597 whole entry): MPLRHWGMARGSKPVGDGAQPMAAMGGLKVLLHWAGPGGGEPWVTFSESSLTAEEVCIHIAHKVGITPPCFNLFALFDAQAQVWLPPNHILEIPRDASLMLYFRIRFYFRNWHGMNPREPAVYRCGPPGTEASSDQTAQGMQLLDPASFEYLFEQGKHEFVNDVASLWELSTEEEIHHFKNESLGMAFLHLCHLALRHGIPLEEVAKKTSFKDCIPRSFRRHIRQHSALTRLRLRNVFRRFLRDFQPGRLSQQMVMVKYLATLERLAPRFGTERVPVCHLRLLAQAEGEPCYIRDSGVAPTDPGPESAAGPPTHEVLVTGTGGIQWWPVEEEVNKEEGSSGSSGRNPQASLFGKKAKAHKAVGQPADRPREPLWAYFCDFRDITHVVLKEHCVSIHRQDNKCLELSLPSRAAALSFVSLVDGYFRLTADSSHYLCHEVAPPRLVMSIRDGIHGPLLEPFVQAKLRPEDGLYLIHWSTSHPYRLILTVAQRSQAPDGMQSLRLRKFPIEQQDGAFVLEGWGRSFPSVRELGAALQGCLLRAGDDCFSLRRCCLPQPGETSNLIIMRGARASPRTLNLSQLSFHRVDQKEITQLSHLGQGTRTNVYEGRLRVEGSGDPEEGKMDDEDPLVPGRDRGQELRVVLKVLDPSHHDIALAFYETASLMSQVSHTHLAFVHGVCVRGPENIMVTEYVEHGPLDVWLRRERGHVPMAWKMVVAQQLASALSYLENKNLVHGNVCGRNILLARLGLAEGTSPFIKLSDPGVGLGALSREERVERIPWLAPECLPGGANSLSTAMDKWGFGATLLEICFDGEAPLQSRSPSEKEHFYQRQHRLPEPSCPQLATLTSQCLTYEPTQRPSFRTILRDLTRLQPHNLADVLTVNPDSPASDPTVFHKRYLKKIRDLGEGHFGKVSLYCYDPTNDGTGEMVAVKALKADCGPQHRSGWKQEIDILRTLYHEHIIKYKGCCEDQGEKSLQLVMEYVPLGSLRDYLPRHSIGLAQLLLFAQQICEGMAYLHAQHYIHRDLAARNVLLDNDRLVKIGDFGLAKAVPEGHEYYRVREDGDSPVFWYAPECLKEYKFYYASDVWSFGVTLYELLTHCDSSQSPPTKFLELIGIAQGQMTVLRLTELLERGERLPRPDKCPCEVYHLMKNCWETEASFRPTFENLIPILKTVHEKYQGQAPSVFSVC

[10] = biological target: T2, Tyrosine-protein kinase receptor TYRO3 (Homo sapiens) (UniProt Q06418); conditions: at 0.1 µM;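 also: reported percentages are averaged inhibition values of TYRO3 kinase activity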
T2 sequence (whole entry): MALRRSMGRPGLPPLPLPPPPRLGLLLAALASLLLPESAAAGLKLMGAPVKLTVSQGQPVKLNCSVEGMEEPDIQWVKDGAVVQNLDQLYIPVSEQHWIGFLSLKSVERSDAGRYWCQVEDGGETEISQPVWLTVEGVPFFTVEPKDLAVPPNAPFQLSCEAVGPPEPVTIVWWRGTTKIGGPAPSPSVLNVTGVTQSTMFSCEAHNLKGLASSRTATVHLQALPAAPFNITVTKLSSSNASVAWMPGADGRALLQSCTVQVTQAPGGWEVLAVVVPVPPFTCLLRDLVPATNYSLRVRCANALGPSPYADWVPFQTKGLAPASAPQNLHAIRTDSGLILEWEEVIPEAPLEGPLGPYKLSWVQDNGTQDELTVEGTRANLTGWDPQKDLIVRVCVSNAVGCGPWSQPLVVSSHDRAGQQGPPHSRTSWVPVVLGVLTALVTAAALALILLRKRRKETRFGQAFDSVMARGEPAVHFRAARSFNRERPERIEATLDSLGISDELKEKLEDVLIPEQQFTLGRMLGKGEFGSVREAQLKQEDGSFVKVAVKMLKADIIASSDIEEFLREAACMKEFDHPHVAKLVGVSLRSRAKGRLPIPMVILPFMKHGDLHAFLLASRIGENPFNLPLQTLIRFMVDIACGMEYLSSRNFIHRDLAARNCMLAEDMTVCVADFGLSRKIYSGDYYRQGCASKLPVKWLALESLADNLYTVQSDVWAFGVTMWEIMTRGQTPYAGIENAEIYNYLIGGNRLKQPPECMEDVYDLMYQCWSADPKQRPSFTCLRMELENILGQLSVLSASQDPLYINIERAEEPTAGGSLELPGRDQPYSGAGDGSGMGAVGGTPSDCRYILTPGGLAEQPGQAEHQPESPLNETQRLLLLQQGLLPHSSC

Chain of Fibroblast growth factor receptor 4 (Homo sapiens) (P22455 22-802 limits assumed): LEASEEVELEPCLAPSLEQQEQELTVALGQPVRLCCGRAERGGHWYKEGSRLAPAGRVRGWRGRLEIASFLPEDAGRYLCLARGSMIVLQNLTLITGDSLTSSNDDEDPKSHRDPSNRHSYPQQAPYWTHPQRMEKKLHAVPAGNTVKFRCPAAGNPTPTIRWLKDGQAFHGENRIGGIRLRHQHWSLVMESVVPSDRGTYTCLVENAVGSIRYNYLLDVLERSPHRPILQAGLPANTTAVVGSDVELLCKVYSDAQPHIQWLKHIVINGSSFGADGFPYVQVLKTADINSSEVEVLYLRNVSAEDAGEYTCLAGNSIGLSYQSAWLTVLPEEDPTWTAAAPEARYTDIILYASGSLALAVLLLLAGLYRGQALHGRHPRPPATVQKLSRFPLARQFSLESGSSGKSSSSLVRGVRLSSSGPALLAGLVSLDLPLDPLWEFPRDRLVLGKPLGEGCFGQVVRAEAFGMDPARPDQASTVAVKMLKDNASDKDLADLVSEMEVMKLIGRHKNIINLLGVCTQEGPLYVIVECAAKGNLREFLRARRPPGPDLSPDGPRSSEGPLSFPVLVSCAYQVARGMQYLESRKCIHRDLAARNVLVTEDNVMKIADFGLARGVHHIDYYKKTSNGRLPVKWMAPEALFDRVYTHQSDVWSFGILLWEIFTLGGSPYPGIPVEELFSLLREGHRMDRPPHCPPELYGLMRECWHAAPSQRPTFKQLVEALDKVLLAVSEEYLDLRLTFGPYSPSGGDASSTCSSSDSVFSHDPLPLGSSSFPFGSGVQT

## Fc1cccc(COc2ccc(Nc3ncncc3C#Cc3ccccc3)cc2Cl)c1
[1]
  inhibition: 0.25%
[2]
  inhibition: 5.41%
[3]
  inhibition: 2.24%
[4]
  inhibition: 1.51%
[5]
  inhibition: 1.02%
[6]
  inhibition: 2.67%
[7]
  inhibition: 5.4%
[8]
  inhibition: 4.26%
[9]
  inhibition: -1.45%
[10]
  inhibition: 2.1%

## CS(=O)(=O)Nc1ccc(-c2ccc3c(NC(=O)C4CC4)n[nH]c3c2)cc1
[1]
  inhibition: 0.84%
[2]
  inhibition: 1.59%
[3]
  inhibition: 7.28%
[4]
  inhibition: 1.26%
[5]
  inhibition: 3.04%
[6]
  inhibition: -0.08%
[7]
  inhibition: 5.66%
[8]
  inhibition: 1.14%
[9]
  inhibition: -2.13%
[10]
  inhibition: 2.75%

## Nc1nonc1-c1nc2cnccc2n1C1CC1
[1]
  inhibition: 0.52% and -2.65%
[2]
  inhibition: 1.63% and 3.54%
[3]
  inhibition: 4.78% and 2.49%
[4]
  inhibition: 2.44% and 2.46%
[5]
  inhibition: 7.3% and 7.59%
[6]
  inhibition: -0.66% and 0.33%
[7]
  inhibition: 4.5% and 3.82%
[8]
  inhibition: 2.73% and -0.79%
[9]
  inhibition: -1.02% and -1.56%
[10]
  inhibition: 1.66% and 1.58%

## Fc1ccc(Nc2nccc(-c3c(-c4ccc(C(F)(F)F)cc4)nn4ncccc34)n2)cc1F
[1]
  inhibition: 3.24%
[2]
  inhibition: -0.18%
[3]
  inhibition: 4.23%
[4]
  inhibition: 1.95%
[5]
  inhibition: 4.12%
[6]
  inhibition: 1.11%
[7]
  inhibition: 4.52%
[8]
  inhibition: 0.57%
[9]
  inhibition: -3.25%
[10]
  inhibition: 3.71%

## O=C(O[C@H]1CN[C@H](C#Cc2cc3ncnc(Nc4ccc5c(ccn5Cc5cc(F)ccc5F)c4)c3s2)C1)N1CCOCC1
[1]
  inhibition: 1.82%
[2]
  inhibition: 2.14%
[3]
  inhibition: 2.6%
[4]
  inhibition: 0.98%
[5]
  inhibition: -0.89%
[6]
  inhibition: 1.02%
[7]
  inhibition: 2.83%
[8]
  inhibition: -5.8%
[9]
  inhibition: -1.34%
[10]
  inhibition: 2.07%

## Cc1cc(O)cc(C)c1/C=C/c1cncc(C(=O)OC(C)(C)C)c1
[1]
  inhibition: 2.64%
[2]
  inhibition: 8.01%
[3]
  inhibition: 34%
[4]
  inhibition: 2.02%
[5]
  inhibition: 2.37%
[6]
  inhibition: 2.32%
[7]
  inhibition: 1.9%
[8]
  inhibition: -1.99%
[9]
  inhibition: -2.24%
[10]
  inhibition: 3.2%

## CN1CCC(C(=O)Nc2n[nH]c3nc(-c4ccc(O)cc4)c(Br)cc23)CC1
[1]
  inhibition: -2.79% and 2.44%
[2]
  inhibition: 4.74% and 1.32%
[3]
  inhibition: 4.79% and 3.79%
[4]
  inhibition: -0.55% and 2.25%
[5]
  inhibition: 1.75% and 2.84%
[6]
  inhibition: 1.75% and 4.1%
[7]
  inhibition: 5.59% and 2.93%
[8]
  inhibition: -2.26% and 1.33%
[9]
  inhibition: -0.92% and -0.98%
[10]
  inhibition: 2.21% and 0.67%

## CC1(C)CC(n2cnc(-c3ccc(F)cc3)c2-c2ccnc(N)n2)CC(C)(C)N1
[1]
  inhibition: 2.01%
[2]
  inhibition: 0.26%
[3]
  inhibition: 3.54%
[4]
  inhibition: 1.16%
[5]
  inhibition: 1.59%
[6]
  inhibition: 0.9%
[7]
  inhibition: -0.24%
[8]
  inhibition: 2.51%
[9]
  inhibition: 0.03%
[10]
  inhibition: 0.59%

## COc1ccc(-c2nn3ncccc3c2-c2ccnc(Nc3ccc(F)c(F)c3)n2)cc1
[1]
  inhibition: 0.82%
[2]
  inhibition: 20.4%
[3]
  inhibition: 60.8%
[4]
  inhibition: 2.48%
[5]
  inhibition: 6.3%
[6]
  inhibition: 2.32%
[7]
  inhibition: 4.16%
[8]
  inhibition: 4.75%
[9]
  inhibition: -1.25%
[10]
  inhibition: 3.56%

## Cn1c(-c2nonc2N)nc2cnccc21
[1]
  inhibition: 1.93%
[2]
  inhibition: 2.79%
[3]
  inhibition: 3.33%
[4]
  inhibition: 1.36%
[5]
  inhibition: 1.68%
[6]
  inhibition: 4.49%
[7]
  inhibition: 1.55%
[8]
  inhibition: 1.71%
[9]
  inhibition: -2.34%
[10]
  inhibition: 1.78%

## COc1ccc2ncn(-c3cc(O[C@H](C)c4ccccc4C(F)(F)F)c(C(N)=O)s3)c2c1
[1]
  inhibition: 3.29%
[2]
  inhibition: 0.34%
[3]
  inhibition: 1.98%
[4]
  inhibition: -2.14%
[5]
  inhibition: 1.15%
[6]
  inhibition: -1.48%
[7]
  inhibition: 8.06%
[8]
  inhibition: -1.49%
[9]
  inhibition: -1.84%
[10]
  inhibition: -0.34%

## COc1cccc(Nc2nccc(-c3cnn4ncccc34)n2)c1
[1]
  inhibition: 1.33%
[2]
  inhibition: 7.08%
[3]
  inhibition: 19.3%
[4]
  inhibition: 9.62%
[5]
  inhibition: 25.1%
[6]
  inhibition: 33%
[7]
  inhibition: 78.9%
[8]
  inhibition: 16.7%
[9]
  inhibition: 30.3%
[10]
  inhibition: 3.96%

## Nc1ncnc2occ(-c3ccc(NC(=O)Nc4cc(C(F)(F)F)ccc4F)cc3)c12
[1]
  inhibition: 16.7% and 10%
[2]
  inhibition: 3.04% and 0.42%
[3]
  inhibition: 24.4% and 11.4%
[4]
  inhibition: 37.5% and 26.9%
[5]
  inhibition: 84.5% and 74.3%
[6]
  inhibition: 65.9% and 59.9%
[7]
  inhibition: 89.1% and 89.5%
[8]
  inhibition: 18% and 5.3%
[9]
  inhibition: -7.38% and 0.28%
[10]
  inhibition: 5.11% and -0.01%

## CC(C)c1ccc(-c2cc(-c3c[nH]nc3-c3ccccn3)ccn2)cc1
[1]
  inhibition: 0.16%
[2]
  inhibition: 0.18%
[3]
  inhibition: 1.8%
[4]
  inhibition: 0.29%
[5]
  inhibition: 6.12%
[6]
  inhibition: -2.11%
[7]
  inhibition: 2.26%
[8]
  inhibition: 1.43%
[9]
  inhibition: -0.96%
[10]
  inhibition: 1.06%

## NS(=O)(=O)c1cccc(N/C=C2\C(=O)Nc3ccccc32)c1
[1]
  inhibition: 3.92%
[2]
  inhibition: 5.5%
[3]
  inhibition: 13.8%
[4]
  inhibition: 7.92%
[5]
  inhibition: 15.2%
[6]
  inhibition: 5.75%
[7]
  inhibition: 36.4%
[8]
  inhibition: 1.52%
[9]
  inhibition: -1.95%
[10]
  inhibition: 3.33%
